FBW7 act: FBW7 E3 ligase activators, primary screen, biochemical, AlphaScreen, human | 650,000 tested, 0.13% active | AID 1259310, 2017 | normalized activity (activation), % at 26.1 µM | F-box/WD repeat-containing protein 7 (Homo sapiens), Q969H0 | AlphaScreen FBW7–phospho-cyclin E peptide binding, activator screen; in the data active means normalized activity above about 1.9%;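 further: purified mutant Fbw7 with reduced substrate affinity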
Target sequence (Q969H0 whole entry, looked up): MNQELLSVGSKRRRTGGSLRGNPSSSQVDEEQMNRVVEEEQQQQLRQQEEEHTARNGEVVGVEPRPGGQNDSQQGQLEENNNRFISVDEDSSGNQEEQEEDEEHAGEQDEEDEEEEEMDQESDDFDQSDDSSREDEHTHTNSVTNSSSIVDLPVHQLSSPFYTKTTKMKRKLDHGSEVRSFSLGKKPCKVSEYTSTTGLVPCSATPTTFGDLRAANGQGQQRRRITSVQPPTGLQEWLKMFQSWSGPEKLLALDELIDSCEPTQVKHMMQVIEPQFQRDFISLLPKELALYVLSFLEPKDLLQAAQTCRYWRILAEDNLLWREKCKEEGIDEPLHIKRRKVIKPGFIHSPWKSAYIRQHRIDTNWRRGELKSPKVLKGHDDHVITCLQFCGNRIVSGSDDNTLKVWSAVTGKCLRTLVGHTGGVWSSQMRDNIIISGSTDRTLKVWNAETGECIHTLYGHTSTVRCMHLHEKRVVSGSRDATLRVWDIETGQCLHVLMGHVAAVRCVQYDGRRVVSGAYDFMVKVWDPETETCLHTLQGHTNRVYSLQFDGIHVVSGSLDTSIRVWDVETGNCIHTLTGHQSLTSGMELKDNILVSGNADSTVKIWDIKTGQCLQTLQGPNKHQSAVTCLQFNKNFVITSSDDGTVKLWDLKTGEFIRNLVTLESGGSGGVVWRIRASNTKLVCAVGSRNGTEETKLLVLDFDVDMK
TEAD-YAP inh: TEAD-YAP interaction inhibition, primary screen, TEAD-YAP interaction inhibitor project, luminescence, HEK-TIYL cells; TEAD-Gal4/YAP UAS-luciferase luminescence; inhibition, % at 9.12 µM; 640,000 tested, 1.4% active; AID 1259422, 2018; in the data active means inhibition above about 32%;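 further: 0% = median of test compound wells and 100% = reference inhibitor wells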
MITF primary: MITF inhibitors, primary screen, biochemical, AlphaScreen, human. Microphthalmia-associated transcription factor (Homo sapiens), O75030. inhibition, % at 2.6 µM. 650,000 tested, 0.91% active. AID 1259374, 2018. AlphaScreen MITF homodimerization, bead proximity signal; in the data active means inhibition above about 50%;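 further: 0% = vehicle wells with protein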
GPR151 ag: activators of human GPR151, primary screen, cell-based, PathHunter beta-arrestin, luminescence | AID 1508602, 2020 | 650,000 tested, 1% active | G-protein coupled receptor 151 (Homo sapiens), Q8TDV0 | PathHunter beta-arrestin GPR151 cells | activation, % at 11.2 µM; in the data active means activation above about 4.9%;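 further: 0% = median of compound wells and 100% = cells with positive control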
Active calls of the source: *; . = not tested or not shown. Rows were chosen to be rich in hits. Some 3.5% of all compounds tested hit in one or more screens of this group.

SMILES | FBW7 act | TEAD-YAP inh | MITF primary | GPR151 ag
O=C1/C(=C\c2ccco2)N2CCC1CC2 | 0 | -1 | 20 | 1
COc1cc(/C=C2\C(=O)N(c3cccc(C(=O)O)c3)N=C2C)c(Br)cc1O | -1 | 0 | 62* | -1
COc1ccc(S(=O)(=O)N2CCOCC2)c([N+](=O)[O-])c1 | 1 | 2 | 15 | 0
COc1cccc2cc(C(=O)NCc3cccc(Cl)c3)c(=Nc3ccc(C(=O)O)cc3)oc12 | 0 | 35* | -2 | 1
COc1cccc(-c2cnc3c(Nc4cccc(N(C)C)c4)nccn23)c1 | 0 | 1 | 20 | 1
O=[N+]([O-])c1ccc(O)c(/C=N/Nc2ncccc2[N+](=O)[O-])c1 | 0 | -3 | 5 | 0
O=C(COc1ccccc1)N1CCN(c2ccc(Nc3ccncc3)nn2)CC1 | 2.0* | -5 | 2 | 2
OC(COc1ccccc1)CN1C2=NCCCN2c2ccccc21 (stereo not given) | 2.1* | -4 | 11 | 1
CN(C)CCn1c2ccccc2c2cnc(N)c(C#N)c21 | 0 | 93* | 3 | 2
Oc1c(C(c2cccs2)N2CCN(c3ccccc3)CC2)ccc2cccnc12 (stereo not given) | 0 | 87* | 18 | 0
CCOc1ccc(N/C=C/C(=O)c2cccs2)cc1 | 1 | 37* | 17 | 0
O=C(c1cc(-c2ccc(Cl)cc2)on1)N1CCCCCC1 | 0 | -41 | 12 | 1
c1ccc(COc2ccc(-c3nc(-c4ccc5sc6ccccc6c5c4)c(-c4ccccc4)[nH]3)cc2)cc1 | 0 | 10 | 4 | 0
O=C(Nc1cnn(-c2ccc(C(=O)NC3CCc4ccccc43)cc2)c1)c1ccoc1 (stereo not given) | 1 | 56* | 13 | -1
CCOC(=O)CSC1=C(C#N)C(c2ccco2)CC(=O)N1 (stereo not given) | 0 | 55* | 1 | 0
COc1cc(Nc2cc(N3CCCC3)c3noc4c3c2C(=O)c2ccccc2-4)cc(OC)c1OC | 0 | 0 | 2 | 1
COc1cc(N)cc2sc(NC(C)=O)nc12 | 0 | -23 | 4 | 1
Cn1nc(-c2ccc(OCC(=O)N3CCCCC3)cc2)c2ccccc2c1=O | 0 | 52* | 2 | 0
CC1CN2C(=O)Cc3c(S(=O)(=O)NCc4cccs4)ccc(c32)S1 (stereo not given) | 0 | 8 | 9 | -1
OCc1cccc(-c2cnn3c(NCCCN4CCOCC4)ccnc23)c1 | 0 | 28 | -4 | -1
COc1ccc(-c2nnc(SCC(=O)c3ccc[nH]3)o2)cc1 | 0 | 39* | -5 | -4
O=C(CSc1nc2ccsc2c(=O)n1-c1ccc(F)cc1)N1CCCC1 | 0 | -6 | -3 | 0
COC(=O)c1cc(COC(=O)c2cccc(S(=O)(=O)NCc3ccccc3)c2)oc1C | 0 | -5 | 11 | 0
O=C(CN1CCCC1)N/N=C/c1c(O)ccc2ccccc12 | -2 | 88* | 58* | 0
O=C1OCCN1CC(=O)N1CCc2c([nH]c3ccccc23)C1c1cccc(C(F)(F)F)c1 (stereo not given) | 0 | -13 | 15 | -1
SMILES | FBW7 act | TEAD-YAP inh | MITF primary | GPR151 ag
O=C1CSc2ccc(C(=O)N3CCN(c4cccc(C(F)(F)F)c4)CC3)cc2N1 | 0 | 52* | 2 | 0
CCn1c2ccccc2c2cc(CN3CCN(Cc4cc(OC)c(O)c(OC)c4)CC3)ccc21 | 0 | -6 | 46 | 1
C[C@H]1O[C@@H](O[C@H]2[C@@H](O)C[C@H](O[C@H]3[C@@H](O)C[C@H](O[C@H]4CC[C@]5(C)C6CC[C@]7(C)[C@@H](C8=CC(=O)OC8)CC[C@]7(O)C6CC[C@@H]5C4)O[C@@H]3C)O[C@@H]2C)C[C@H](O)[C@@H]1O (stereo not given in full) | 0 | 99* | 24 | 4
CCOc1ccc(C(C)NC(=O)c2ccc(F)cc2)cc1 (stereo not given) | 0 | 0 | 5 | -1
O=C(/C=C/c1ccc(O)c(O)c1)O[C@H](Cc1ccc(O)c(O)c1)C(=O)O | . | . | 90* | 0
C(=N\Nc1nnc2c(n1)[nH]c1ccccc12)/c1ccccn1 | -2 | 56* | 27 | 0
O=[N+]([O-])c1ccc(N2N=C(c3ccccc3)CC2c2ccccc2O)cc1 (stereo not given) | 3.5* | -10 | 1 | 0
O=C(COc1ccc(CO)cc1Cl)Nc1ccccc1 | 1 | 49* | 10 | -3
COc1ccc(C(=O)N/N=C(\C)c2ccc(C#N)cc2)cc1OC | 0 | 41* | 1 | -1
CC1CCCCN1S(=O)(=O)c1ccc(NC(=O)CSc2nc3ccccc3o2)cc1 (stereo not given) | 0 | -1 | 8 | -1
